# Screening results (PubChem BioAssay)
# This is a sample that favours compounds with a hit; in the whole collection about 6.5% have one here.
# VACV Venus inh: inhibitors of vaccinia virus (Venus reporter); AID 720580; Vaccinia virus Venus reporter expression, fluorescence; Potency, µM (titrated, usually from 36.5 µM), for inactives: top-dose activity change, negative = inhibition, hits mostly inhibitors; 330,000 tested, 0.46% active; calls by dose curve; tested in A549 cells; further: potency means the concentration at half of the fitted maximal effect; nearly all actives have a fitted effect of over 30% in size
# LASV entry inh: inhibitors of Lassa virus binding or cell entry; Lassa virus pseudotype entry inhibition, cell reporter; Potency, µM (titrated, usually from 37.9 µM), for the others: top-dose activity change, negative = inhibition, most hits filed as inhibitors; 300,000 tested, 1.2% active; calls by dose curve; tested in HEK293 cells; further: potency means the concentration at half of the fitted maximal effect; nearly all actives have a fitted effect of over 50% in size
# HCMV antiviral: human cytomegalovirus inhibition; HFF cells, HCMV-luciferase reporter, 72 h; hits give low values; activity change, negative = inhibition, % at 57.5 µM; 410,000 tested, 4.5% active; AID 1259415; in the data active means activity change below about -60%; inconclusive means no clear call, values can overlap the other calls; inactive means above about -39%
#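 Compounds were evaluated in HFFs infected with an HCMV luciferase reporter virus (MOI 1 PFU/cell). Luciferase in lysates collected 72 h post infection served as the replication measure.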
# FMDV antiviral: blocks foot and mouth disease virus. FMDV antiviral cell-based qHTS. Potency, µM (top dose mostly 57.9 µM), without a hit: at the highest dose activity change, negative = inhibition, hits mostly inhibitors. 410,000 tested, 1.2% active; calls by dose curve; tested in HEK293T cells; further: read-out not given here; potency means the concentration at half of the fitted maximal effect; nearly all actives have a fitted effect of over 45% in size
# MARV entry inh: blocks Marburg virus binding to or entry into cells. Marburg virus pseudotyped entry inhibition, cell reporter. Potency, µM (highest dose often 37.8 µM), inactives show top-dose activity change, negative = inhibition, most hits filed as inhibitors. 300,000 tested, 1.8% active. AID 540276; calls by dose curve; tested in HEK293 cells; further: potency means the concentration at half of the fitted maximal effect
# VACV mCherry inh: vaccinia inhibition (mCherry reporter); AID 720579; 310,000 tested, 0.63% active; Potency, µM (series often up to 36.5 µM), without a hit: at the top dose activity change, negative = inhibition, most hits filed as inhibitors; Vaccinia virus mCherry reporter infection, fluorescence; calls by dose curve; tested in A549 cells; further: potency means the concentration at half of the fitted maximal effect; nearly all actives have a fitted effect of over 35% in size
# * hit, by the source's call; i = inactive; ? = inconclusive; . = no result given; + = active, no number; [ ] = remark or other dose. On the % scale 0 is the no-effect control and ±100 the full control effect.
SMILES,VACV Venus inh,LASV entry inh,HCMV antiviral,FMDV antiviral,MARV entry inh,VACV mCherry inh
N#Cc1ccc(CSc2nnc(-c3cccc(S(=O)(=O)N4CCCCC4)c3)o2)cc1,?,?,-66*,-28%,?,.
CCc1ccc(Nc2ncc3c(n2)CC(c2ccc(OC)cc2)CC3=O)cc1 (centres undefined),.,0.52µM*,-64*,-2%,18µM*,.
CCN(CC)c1ccc(/C=N/NC(=O)c2cccc(S(=O)(=O)N3CCOCC3)c2)c(O)c1,?,?,-75*,?,?,1.8µM*
FC(F)(F)c1nc(-c2ccncc2)ncc1-c1nnnn1-c1ccccc1,.,-7%,3,-13%,-1%,.
CC(C)(C)c1ccc(C(=O)N2CCN(C(=O)C3CCCCC3)CC2)cc1,-23%,?,-77*,?,10%,?
Cc1cc(F)ccc1NC(=O)Cn1nc(N2CCN(c3ccccc3)CC2)ccc1=O,-8%,-6%[46.1 µM],-26,-19%,.,-1%
CCCN(CCC)C(=O)Cn1c(=O)n(CCCCCC(=O)NCc2ccccc2Cl)c(=O)c2sccc21,-18%,13%[46.1 µM],-21,-16%,-2%[46.1 µM],-14%
COc1cccc(C=NNc2nnc(NN=Cc3cccc(OC)c3OC)c3ccccc23)c1OC,-5%,?,122,20µM*,?,-5%
C=CCn1c(Sc2ncc([N+](=O)[O-])s2)n[nH]c1=O,0%,?,-97*,?,?,-14%
Cc1cc(SCC(=O)c2ccc(O)c(O)c2)n2nc(C)c(-c3ccccc3)c2n1,-29%,.,-30,-22%,.,11µM*
Cc1cc(NC(=O)c2sccc2C)n(-c2nc3ccccc3[nH]2)n1,?,-11%,-70*,?,?,?
COc1ccc2[nH]cc(CCN=C(NC(=O)c3ccccc3F)Nc3nc(C)cc(C)n3)c2c1,1%,?,-66*,-12%,?,-23%
CC(=O)N1CCc2cc(S(=O)(=O)NCCC(=O)NCCc3ccc(Cl)cc3)ccc21,.,.,-75*,?,.,.
O=S(=O)(Nc1cc(S(=O)(=O)N2CCOCC2)ccc1NCC1CCCO1)c1ccc(F)cc1 (centres undefined),?,-3%,-15,40%,?,2.2µM*
O=C(O)c1ccc(-n2cc(-c3cc4ccccc4oc3=O)[nH]c2=S)cc1,3%,.,-64*,15%,-3%[46.1 µM],-7%
COc1ccc(-n2c3c(cc(C(=O)N4CCCCC4)c2=O)C(=O)CC(C)(C)C3)cc1,14µM*,?,-5,12%,10%,?
COc1ccc(Br)cc1CNC(=O)CN1C(=O)c2cccnc2Oc2ccc(C)cc21,?,?,+,-5%,.,i
CCOc1ccc(C(=O)Nc2ccc(-c3nc4cc(C)ccc4o3)cc2)cc1,-9%,1%[46.1 µM],-3,21%,.,-15%
Cc1cccc(CNc2cc(-c3cccnc3)ncn2)c1,-12%,.,.,-14%,.,-12%
C[C@H]1CN([C@@H](C)CO)S(=O)(=O)c2ccc(C#CC3CC3)cc2O[C@H]1CN(C)C(=O)c1cccnc1,-9%,.,-34,19%,.,-12%
Cc1ccc(S(=O)(=O)Nc2ccc3c4c(cccc24)CC3)c(C)c1,-29%,-22%,-70*,31%,?,?
CC(=O)Nc1cccc(NC(=O)c2ccc(COc3ccccc3)cc2)c1,-13%,?,57,40%,?,3%
Cc1cc(=O)[nH]c(N/N=C/c2ccc(OC(=O)c3cccnc3)cc2)n1,-21%,-2%[46.1 µM],-65*,-3%,18%[46.1 µM],-8%
COc1cccc(C(=O)Nc2nc(-c3nnn(-c4cc(C)ccc4C)c3C)ns2)c1,-15%,24%[46.1 µM],-12,?,.,-20%
O=C(Nc1ccc(-c2nc3ccccc3s2)cc1)C1=COCCO1,-2%,2µM*,-21,10µM*,0.79µM*,i
COc1ccc(CC(=O)NN2C(=O)c3ccccc3C2=O)cc1,-13%,1%,22,6%,2%,-20%
COc1cccc(-c2cc(C(=O)NCC3CCCO3)c3cc(Br)cc(C)c3n2)c1 (centres undefined),.,.,-60*,-16%,.,.
CC(=O)NC1=NN(C(C)=O)C(C)(c2ccc(C)o2)S1 (centres undefined),-12%,-22%[46.1 µM],-28,20%,5%[46.1 µM],-5%
